Screens: PubChem BioAssay, National Center for Advancing Translational Sciences (NCATS)
Tau fluor cs = counter-screen for tau fibril formation inhibitors; tau K18 P301L Alexa594 fluorescence, heparin fibrillization; Potency, µM (highest dose often 57.7 µM); 280,000 compounds, 0.93% hits; AID 1463; active = well fitted curve in the direction sought with a large enough effect; inconclusive = small, poorly fitted or top-dose-only effect, or another doubt; inactive = no such curve, though single readings can be large; an effect the other way counts as inactive or inconclusive; note: nearly all actives have a fitted effect of over 55% in size
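Human tau K18 P301L (15 uM unlabeled, 0.24 uM Alexa 594-labeled) in 100 mM sodium acetate pH 7 with 20 uM heparin, 6 hr at 37 C. ThT 30 uM added, 1 hr ambient; Alexa 594 FP and total fluorescence read at 555/632 nm.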
Tau FP inhib = blocks human tau fibril formation measured by polarization; P10636; K18 P301L tau heparin fibrillization, Alexa594 FP, 6 h; Potency, µM (titrated, usually from 57.7 µM), hits mostly inhibitors; 280,000 compounds, 0.39% hits; active = well fitted curve in the direction sought with a large enough effect; inconclusive = small, poorly fitted or top-dose-only effect, or another doubt; inactive = no such curve, though single readings can be large; an effect the other way counts as inactive or inconclusive; note: nearly all actives have a fitted effect of over 55% in size
Target sequence (P10636 561-689 P618L limits assumed): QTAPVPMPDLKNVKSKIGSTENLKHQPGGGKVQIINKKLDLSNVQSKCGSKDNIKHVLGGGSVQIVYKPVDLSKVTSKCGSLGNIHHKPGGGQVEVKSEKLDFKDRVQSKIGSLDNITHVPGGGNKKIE
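Recombinant K18 P301L […], labeled with Alexa 594 at 0.24 uM over 15 uM unlabeled; heparin inducer 20 uM final; 37 C, 6 hr; FP endpoint.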
FBPA coupling cs = counter-screen for Giardia aldolase inhibitors: coupling enzyme system; coupling enzyme system counterscreen, AmpLite Red fluorescence; activity change, negative = inhibition, % at 58.2 µM, hits read low; 290,000 compounds, 0.67% hits; in the data active = activity change below about -30%
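Counterscreen lacking aldolase: glyceraldehyde-3-phosphate coupling-enzyme reagent preincubated 10 min at RT with compound (at 57.5 uM final), then substrate/coupling system with AmpLite Red added; fluorescence read at 525/598 nm after 20 min RT.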
Sfp PPTase inh = blocks B. subtilis Sfp PPTase activity; Biochemical Sfp PPTase activity, qHTS; Potency, µM, most hits filed as inhibitors; AID 1490; Q9F4F7; 310,000 compounds, 3.5% hits; active = well fitted curve in the direction sought with a large enough effect; inconclusive = small, poorly fitted or top-dose-only effect, or another doubt; inactive = no such curve, though single readings can be large; an effect the other way counts as inactive or inconclusive;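 note: the enzyme is Sfp with the accession as filed and its product quenches rhodamine fluorescence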
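With Hepes-Na pH 7.6 buffer containing 10 mM MgCl2, Sfp (15 nM) modified BHQ-2-YbbR (12.5 uM) using rhodamine-CoA (5 uM). Two reads 30 minutes apart at 525/598 nm yielded each well's rate.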
Tau ThT inhib = inhibitors of human tau fibril formation, thioflavin T binding | P10636 | recombinant tau K18 P301L (four-repeat tau fragment), heparin-induced fibrillization, ThT fluorescence | Potency, µM (series often up to 57.4 µM), usual class: inhibitors | 270,000 compounds, 2.1% hits | AID 1460; active = well fitted curve in the direction sought with a large enough effect; inconclusive = small, poorly fitted or top-dose-only effect, or another doubt; inactive = no such curve, though single readings can be large; an effect the other way counts as inactive or inconclusive; note: nearly all actives have a fitted effect of over 55% in size
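Recombinant human tau K18 fragment […] carrying P301L, 15 uM unlabeled plus 0.24 uM Alexa 594-labeled, was fibrillized with 20 uM heparin in 100 mM sodium acetate pH 7 for 6 hr at 37 C; 30 uM ThT fluorescence read after 1 hr.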
Casp1 catalase = inhibits human caspase-1 in catalase buffer, redox counter-screen. shares compounds with FBPA coupling cs. caspase-1 Ac-WEHD-AFC fluorescence rate, catalase buffer. Potency, µM (series often up to 57.5 µM), hits mostly inhibitors. 30 tested, under 10 active. AID 888
Target sequence (P29466 120-297 limits assumed): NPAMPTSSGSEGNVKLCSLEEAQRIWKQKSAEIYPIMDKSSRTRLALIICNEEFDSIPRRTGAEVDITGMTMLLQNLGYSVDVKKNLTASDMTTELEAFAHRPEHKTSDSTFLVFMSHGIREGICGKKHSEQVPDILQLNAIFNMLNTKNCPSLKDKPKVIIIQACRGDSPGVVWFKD
Target sequence (P29466 317-404 limits assumed): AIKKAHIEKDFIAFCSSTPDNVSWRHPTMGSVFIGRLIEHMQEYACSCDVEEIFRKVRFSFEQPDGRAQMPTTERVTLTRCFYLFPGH
Casp1 confirm = confirmation of allosteric or competitive inhibitors of human caspase-1; purified caspase-1, fluorogenic substrate cleavage; Potency, µM (top dose mostly 57.5 µM), usual class: inhibitors; shares compounds with FBPA coupling cs; 60 compounds, 20% hits
Casp7 confirm = confirmation of allosteric or competitive inhibitors of human caspase-7. shares compounds with FBPA coupling cs. AID 897. recombinant caspase-7, fluorogenic substrate cleavage. Potency, µM (series often up to 57.5 µM), hits mostly inhibitors. 60 tested, under 10 active; active = well fitted inhibition curve with a large enough effect in the main read-out, with a control signal flat, not every such curve was filed as active; inconclusive = small, poorly fitted or top-dose-only effect, or a change in a side signal; inactive = no such curve, though single readings can be large or run the other way
Casp7 cysteine = caspase-7 inhibition with cysteine present; 60 tested, under 10 active; Potency, µM (titrated, usually from 57.5 µM), actives largely listed as inhibitors; shares compounds with FBPA coupling cs; caspase-7 enzyme with cysteine, fluorogenic substrate, redox counterscreen
Casp7 catalase = caspase-7 inhibition with catalase present | 30 tested, under 10 active | shares compounds with FBPA coupling cs | Caspase-7 Ac-DEVD-AFC fluorescence rate, catalase buffer | Potency, µM (highest dose often 57.5 µM), actives largely listed as inhibitors | AID 909
CASP1 redox cys = inhibits caspase-1 in cysteine buffer, redox counter-screen | Potency, µM (series often up to 57.5 µM), actives largely listed as inhibitors | shares compounds with FBPA coupling cs | recombinant caspase-1, fluorogenic substrate, cysteine buffer | 60 tested, under 10 active
Large screens that a line does not name were inactive (follow-up assays come after a bar, where shown). Most compounds without a hit are left out; they make up all but 5.2% or so of the library. Unless noted, calls come from the whole dose curve; as a rule, active = well fitted inhibition curve with a large enough effect in the main read-out, with a control signal flat; inconclusive = small, poorly fitted or top-dose-only effect, or a change in a side signal; inactive = no such curve, though single readings can be large or run the other way.

N#CC1=C2SCN(Cc3ccccc3)CN2C(=O)CC1c1cccs1 (stereo not drawn)	Tau FP inhib inconclusive, FBPA coupling cs -40, Sfp PPTase inh 1.1µM, Tau ThT inhib 28µM | Casp1 catalase inactive | Casp1 confirm inactive | Casp7 confirm inactive | Casp7 cysteine inactive | Casp7 catalase inactive | CASP1 redox cys inactive
COc1ccccc1CNC(=O)C1CCN(C2=NS(=O)(=O)C(c3ccc(C)c(C)c3)=C2C)CC1	Tau ThT inhib inconclusive (no result: FBPA coupling cs, Sfp PPTase inh)
O=C1NCCCC2c3c(cc(Br)c(O)c3Br)OC12N1CCOCC1 (stereo not drawn)	Tau FP inhib inconclusive, Sfp PPTase inh inconclusive, Tau ThT inhib inconclusive
c1ccc(N2CCN(c3nc(-c4cccs4)nc4ccccc34)CC2)cc1	Tau ThT inhib inconclusive
O=C1NCCCC2c3cc(O)c4ccccc4c3OC12N1CCCCC1 (stereo not drawn)	Tau fluor cs inconclusive, Tau FP inhib inconclusive, FBPA coupling cs -57, Sfp PPTase inh 20µM, Tau ThT inhib 13µM | Casp1 catalase inactive | Casp1 confirm inactive | Casp7 confirm inactive | Casp7 cysteine inactive | Casp7 catalase inactive | CASP1 redox cys inactive
